The supplement of paper PMC9446081
Out of some 39,000 compounds screened, about 220 (0.56%) showed activity. What follows is part of a selection rich in actives, with near analogues and random picks from the rest. A number with no mark means an inactive call.

system: Escherichia coli K-12 BW25113; assay: relative growth (OD600 normalised to plate interquartile mean) (fraction); higher = less growth inhibition, active = 0.2 or less; settings: 50 µM; LB; incubation time: overnight (16-24 h)
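Note: Wild-type cells incubated without shaking, value is the mean of two biological replicates.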

| SMILES | relative growth |
| --- | --- |
| CC(=O)OCC1=C(C(=O)O)N2C(=O)[C@@H](NC(=O)CSc3ccncc3)[C@H]2SC1 | 1.05 |
| C[C@H]1CN([C@@H](C)CO)C(=O)c2cc(C#CC3(O)CCCC3)cnc2O[C@H]1CN(C)C(=O)CN(C)C | 0.988 |
| COc1ccc(CN(C)C[C@H]2OCCCC[C@H](C)Oc3ccc(NS(=O)(=O)c4ccc(C)cc4)cc3C(=O)N([C@H](C)CO)C[C@@H]2C)cc1 | 1 |
| COc1ccccc1C#Cc1cnc2c(c1)C(=O)N([C@@H](C)CO)C[C@@H](C)[C@@H](CN(C)C(=O)c1ccc3c(c1)OCO3)O2 | 1.03 |
| Oc1c(Br)cc(Br)c2cccnc12 | 0.379 |
| Cc1nnc(SCC2=C(C(=O)[O-])N3C(=O)C(NC(=O)Cn4cnnn4)C3SC2)s1.[Na+] (centres undefined) | 0.0433 (active) |
| COc1ccc(S(=O)(=O)Nc2ccc3c(c2)C(=O)N([C@@H](C)CO)C[C@@H](C)[C@@H](CN(C)S(=O)(=O)c2cn(C)cn2)O3)cc1 | 0.994 |
| CON=C1CN(c2nc3c(cc2F)c(=O)c(C(=O)O)cn3C2CC2)CC1CN.CS(=O)(=O)O (centres undefined) | 0.0419 (active) |
| COc1ccc(NC(=O)N(C)C[C@H]2OCCCC[C@@H](C)Oc3ccc(NC(=O)c4ccccc4)cc3C(=O)N([C@@H](C)CO)C[C@H]2C)cc1 | 0.994 |
| O=c1[nH]c(=O)n([C@H]2C[C@H](O)[C@@H](CO)O2)cc1F | 0.0339 (active) |
| Cn1cc(-c2[nH]c3cc(NC(=O)[C@H](N)C4CCCCC4)cc4c3c2C=NNC4=O)cn1 | 0.161 (active) |
| C[C@@H]1CCCCO[C@H](CN(C)Cc2ccccc2)[C@@H](C)CN([C@H](C)CO)C(=O)c2cc(NC(=O)C3CCCCC3)ccc2O1 | 0.995 |
| N[C@@H]1[C@H]2CN(c3nc4c(cc3F)c(=O)c(C(=O)O)cn4-c3ccc(F)cc3F)C[C@@H]12 | 0.0389 (active) |
| CO[C@H]1CN(C)C(=O)c2cc(NC(=O)Nc3cccc(F)c3)ccc2OC[C@@H](C)N(C(=O)Nc2c(C)noc2C)C[C@H]1C | 0.978 |
| NC(=O)c1cc(S(N)(=O)=O)ccc1Cl | 0.993 |
| CCCCNc1ccccc1 | 0.996 |
| C[C@@H]1CN([C@H](C)CO)S(=O)(=O)c2ccc(-c3cncnc3)cc2O[C@H]1CN(C)C(=O)Cc1cccnc1 | 0.98 |
| COC1(NC(=O)C(C(=O)[O-])c2ccc(O)cc2)C(=O)N2C(C(=O)[O-])=C(CSc3nnnn3C)COC21.[Na+].[Na+] (centres undefined) | 0.0483 (active) |
| CS(=O)(=O)Nc1cccc(C2=NN(c3nc(-c4ccccc4)c4cc(Cl)ccc4n3)[C@H](c3ccco3)C2)c1 | 1 |
| Cc1noc(C)c1NC(=O)Nc1cccc2c1O[C@@H](CN(C)Cc1ccc(Oc3ccccc3)cc1)[C@H](C)CN([C@H](C)CO)C2=O | 0.995 |

| SMILES | relative growth |
| --- | --- |
| CN(C)CCC=C1c2ccccc2COc2ccc(CC(=O)O)cc21.Cl | 0.0442 (active) |
| CON=C(C(=O)NC1C(=O)N2C(C(=O)[O-])=C(CSc3nc(=O)c([O-])nn3C)CSC12)c1csc(N)n1.O.O.O.[Na+].[Na+] (centres undefined) | 0.0494 (active) |
| COC(=O)N/N=C/c1ccc([N+](=O)[O-])o1 | 0.0393 (active) |
| C[C@H]1CN([C@@H](C)CO)C(=O)Cc2cc(NS(=O)(=O)c3ccc(Cl)cc3)ccc2O[C@H]1CN(C)Cc1ccc(-c2ccccc2)cc1 | 0.992 |
| C[C@@H]1CN([C@H](C)CO)C(=O)c2cccc(NS(=O)(=O)c3ccc(F)cc3)c2O[C@@H]1CN(C)S(=O)(=O)c1cn(C)cn1 | 0.99 |
| Cc1ccc(S(=O)(=O)N(C)C[C@H]2Oc3c(NC(=O)c4ccncc4)cccc3C(=O)N([C@@H](C)CO)C[C@H]2C)cc1 | 1.01 |
| C[C@@H]1CN([C@H](C)CO)C(=O)c2cc(NS(=O)(=O)c3ccc(F)cc3)ccc2O[C@H]1CN(C)S(=O)(=O)c1cn(C)cn1 | 1.04 |
| CNC[C@@H]1Oc2cc(C#CCN(C)C)ccc2S(=O)(=O)N([C@@H](C)CO)C[C@H]1C | 0.981 |
| Cc1noc(C)c1NC(=O)N(C)C[C@@H]1OCCCC[C@@H](C)Oc2ccc(NC(=O)Cc3ccccc3)cc2C(=O)N([C@@H](C)CO)C[C@H]1C | 0.958 |
| C[C@H](CO)N1C[C@H](C)[C@@H](CN(C)Cc2ccc(C(=O)O)cc2)OCCCC[C@H](C)Oc2ccc(NS(=O)(=O)c3ccc(F)cc3)cc2C1=O | 0.967 |
| CN(C)CCN1CCc2ncc(Cn3cncn3)n2CC1 | 0.99 |
| CO/N=C(\C(=O)N[C@@H]1C(=O)N2C(C(=O)O)=C(CSC(=O)c3ccco3)CS[C@H]12)c1csc(N)n1 | 0.0342 (active) |
| COc1ccc(NC(=O)N(C)C[C@H]2Oc3c(NS(=O)(=O)c4cn(C)cn4)cccc3C(=O)N([C@@H](C)CO)C[C@@H]2C)cc1 | 0.995 |
| C[C@@H]1CCCCO[C@@H](CN(C)C(=O)Nc2ccc3c(c2)OCO3)[C@H](C)CN([C@H](C)CO)C(=O)c2cc(NS(=O)(=O)c3ccc(F)cc3)ccc2O1 | 1.01 |
| C[C@@H]1CN([C@H](C)CO)C(=O)c2cc(NC(=O)Cn3cnnn3)ccc2O[C@@H]1CN(C)Cc1ccncc1 | 1.01 |
| Cc1ccc(S(=O)(=O)Nc2ccc3c(c2)CC(=O)N([C@@H](C)CO)C[C@@H](C)[C@H](CN(C)CC2CC2)O3)cc1 | 1.02 |
| COC(=O)NN=Cc1c[n+]([O-])c2ccccc2[n+]1[O-] | 0.574 |
| NC1(C(=O)O)CC1 | 0.988 |
| Cc1ccc(S(=O)(=O)N(C)C[C@@H]2Oc3ccc(NS(=O)(=O)c4ccc(F)cc4)cc3C(=O)N([C@H](C)CO)C[C@@H]2C)cc1 | 1.08 |
